We go through 22 molecules from PubChem BioAssay (NCATS).

What all share (assay): qHTS profiling for inhibitors of Plasmodium falciparum proliferation (AID 504749); further: nearly all actives have a fitted effect of over 60% in size
Holding throughout (settings): P. falciparum in erythrocytes, SYBR Green DNA, 72 h; series mostly up to 28.7 µM
In general terms: In qHTS, concentration-response curves come from the screen itself.

For one experiment, the system named is CP238. In a few lines: (§1)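 Readout was DNA-dye fluorescence from lysed cultures, ex 485/em 535 nm. Parasitized red cells had grown 72 h with compound; data scaled between 0.29 uM artemisinin and DMSO wells and corrected using vehicle-only plates.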
The test system of a further experiment is CP250. In a few lines: as §1
The subject of another experiment is CP252. In a few lines: as §1
Another experiment concerns CP256. In a few lines:
as §1

The test system of a further experiment is CP260. In a few lines:
as §1

Another experiment deals with CP262. In a few lines:
as §1

The test system of a further experiment is CP265. In a few lines:
as §1

A further experiment deals with CP266. In a few lines:
as §1

For the next experiment, the system named is CP268. In a few lines:
as §1

Another experiment concerns CP247. In a few lines: as §1

Results filed as inconclusive are left out. Activity calls are given as the source filed them. The call rests on the fitted dose curve; in most records, active means well fitted inhibition curve with a large enough effect; inconclusive means small, poorly fitted or top-dose-only effect; inactive means flat fitted curve, though single readings scatter.
Potency means the concentration at half of the fitted maximal effect.

As for `CC(C)(C)NCC(O)COc1ccc(NC(=O)NC2CCCCC2)cc1` (centres undefined), the Potency result in the experiment on CP238, in the experiment on CP250, in the experiment on CP252, in the experiment with CP256, in the experiment with CP260 and with CP262 was “inactive” throughout. In addition, the Potency result with CP265, in the experiment on CP266 and with CP268 was “inactive” throughout.

`CN(C)CCCN1c2ccccc2Sc2ccc(Cl)cc21`: the Potency entry in the experiment on CP247, with CP256, in the experiment on CP262 and with CP266 was “inactive” throughout.

On to `CN1CCC[C@@H]1Cc1c[nH]c2ccc(CCS(=O)(=O)c3ccccc3)cc12`, for which the Potency entry in the experiment with CP252, in the experiment on CP262 and in the experiment on CP266 was “inactive” each time.

Consider `COc1ccc2[nH]c(S(=O)Cc3ncc(C)c(OC)c3C)nc2n1` (centres undefined), for which the Potency in the experiment on CP247 is 11.2 µM (active). For the same molecule, the Potency result in the experiment with CP262 and with CP268 was “inactive” throughout.

Take `CCN(CC)CCNC(C(=O)OCCC(C)C)c1ccccc1` (centres undefined): the Potency entry in the experiment on CP247, in the experiment on CP250, with CP262 and in the experiment with CP266 was “inactive” throughout. Besides, the Potency in the experiment with CP265 is 8.91 µM (active).

With `COC(=O)C1=C(C)NC(C)=C(C(=O)OC)C1c1ccccc1[N+](=O)[O-]`, the Potency result in the experiment on CP238, in the experiment with CP252, in the experiment on CP256, in the experiment with CP262, in the experiment on CP265 and with CP266 was “inactive” throughout. Further, in the experiment with CP268, the Potency entry was “inactive”.

For `CC(CN1c2ccccc2Sc2ccccc21)N(C)C` (centres undefined), the Potency entry in the experiment on CP238, with CP247, with CP250, in the experiment on CP252, in the experiment on CP256 and in the experiment on CP262 was “inactive” each time. Also, the Potency result in the experiment with CP266 and in the experiment with CP268 was “inactive” each time.

`c1ccc(CN(CC2=NCCN2)c2ccccc2)cc1`: the Potency entry in the experiment with CP247, in the experiment on CP252, in the experiment with CP256, in the experiment with CP262 and with CP266 was “inactive” each time.

On to `CC(=O)NC(Cc1ccccc1)C(=O)O` (centres undefined), for which the Potency entry with CP238, with CP250, with CP252, in the experiment with CP256, in the experiment with CP260 and with CP262 was “inactive” each time. The Potency result in the experiment with CP265, with CP266 and in the experiment with CP268 was “inactive” in each case.

For the molecule `CNCCCC1c2ccccc2C=Cc2ccccc21`, the Potency entry with CP247, in the experiment on CP250, in the experiment on CP252, in the experiment with CP260, in the experiment with CP262 and with CP266 was “inactive” in each case. For the same molecule, the Potency result in the experiment on CP268 is “inactive”.

Regarding `CC(C(O)c1ccc(O)cc1)N1CCC(Cc2ccccc2)CC1` (centres undefined), in the experiment on CP268, the Potency was 15.1 µM (active).

Consider `CSc1ccc2c(c1)N(CCC1CCCCN1C)c1ccccc1S2` (centres undefined), for which the Potency in the experiment with CP260 was 7.94 µM (active). Moreover, the Potency result in the experiment with CP266 is “inactive”.

In the case of `CC(C)(C)C(=O)C(Oc1ccc(Cl)cc1)n1ccnc1` (centres undefined), the Potency result in the experiment on CP256, with CP262 and in the experiment with CP266 was “inactive” throughout.

On to `O=S(=O)(O)c1cc(I)c(O)c2ncccc12`, for which the Potency entry in the experiment with CP238, in the experiment on CP247, in the experiment on CP250, in the experiment on CP252, in the experiment on CP256 and with CP262 was “inactive” each time. Further, the Potency entry in the experiment on CP265, in the experiment on CP266 and with CP268 was “inactive” each time.

`CN(C)CCN(Cc1ccccc1)c1ccccn1`: the Potency entry in the experiment on CP247, in the experiment on CP250, with CP256, in the experiment with CP262 and in the experiment on CP266 was “inactive” throughout.

Turning to `CCCc1c(OCCCCc2nn[nH]n2)ccc(C(C)=O)c1O`, the Potency result with CP238, in the experiment with CP250, in the experiment on CP252, in the experiment on CP256, in the experiment with CP262 and in the experiment with CP265 was “inactive” each time. The Potency result in the experiment on CP266 and in the experiment with CP268 was “inactive” each time.

Regarding `Oc1ccc(C(O)CNCCCCCCNCC(O)c2ccc(O)c(O)c2)cc1O` (centres undefined), the figures for the Potency in the experiment with CP247 and in the experiment on CP260 were 11.2 µM (active) and 7.94 µM (active), respectively. The Potency entry in the experiment on CP262 is “inactive”.

Take `COCCOC(=O)C1=C(C)NC(C)=C(C(=O)OC/C=C/c2ccccc2)C1c1cccc([N+](=O)[O-])c1` (centres undefined): the Potency entry in the experiment on CP266 was “inactive”.

Take `[Cl][In]([Cl])[Cl]`: the Potency result with CP238, in the experiment on CP252 and with CP262 was “inactive” each time.

Consider `OCc1cc(C(O)CNCCCCCCOCCCCc2ccccc2)ccc1O` (centres undefined), for which the Potency result in the experiment with CP238, in the experiment with CP247, in the experiment on CP250, in the experiment on CP252, in the experiment with CP265 and in the experiment on CP266 was “inactive” each time. The Potency result with CP268 is “inactive”.

Turning to `O=C(O)[C@@H]1CSCN1`, the Potency entry in the experiment on CP238, in the experiment on CP250, in the experiment with CP252, in the experiment on CP256, in the experiment on CP260 and in the experiment on CP262 was “inactive” in each case. Besides, the Potency entry in the experiment with CP265 and with CP268 was “inactive” in each case.

Take `O=S(=O)(O)NC1CCCCC1`: the Potency entry in the experiment on CP238, in the experiment on CP247, in the experiment with CP252, in the experiment with CP256, in the experiment on CP260 and in the experiment on CP262 was “inactive” in each case. The Potency result with CP265, with CP266 and in the experiment with CP268 was “inactive” each time.
